# Most compounds without a hit are left out; they make up all but 7.3% or so of the library.
# Tau FP inhib = tau fibrillization inhibition (FP) | P10636 | K18 P301L tau heparin fibrillization, Alexa594 FP, 6 h | Potency, µM (series often up to 57.7 µM), for inactives: at the top dose activity, negative = inhibition, hits mostly inhibitors | 280,000 compounds, 0.39% hits | AID 1468; further: nearly all actives have a fitted effect of over 55% in size
#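 Compound effects on tau fibrillization are measured by Alexa 594 fluorescence polarization (ex 555, em 632 nm). K18 P301L tau is used at 15 uM with 0.24 uM labeled tracer, and 20 uM heparin induces aggregation over 6 hr at 37 C.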
# Tau ThT inhib = inhibitors of human tau fibril formation, thioflavin T binding; AID 1460; recombinant tau K18 P301L, heparin-induced fibrillization, ThT fluorescence; 270,000 compounds, 2.1% hits; Potency, µM (doses to about 57.4 µM), for inactives: top-dose activity, negative = inhibition, hits mostly inhibitors; further: nearly all actives have a fitted effect of over 55% in size
#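 Fibril formation assay: tau K18 P301L at 15 uM with trace Alexa 594 label, heparin inducer 20 uM, pH 7 sodium acetate buffer, 37 C for 6 hr; endpoint ThT signal.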
# RORgamma inh = ROR gamma (mouse) transcription inhibition; P51450; Drosophila S2 Gal4-RORgamma UAS-luciferase reporter, 20 h; Potency, µM (highest dose often 53.6 µM), without a hit: top-dose activity change, negative = inhibition, actives largely listed as inhibitors; 310,000 compounds, 5.4% hits; AID 2551; further: nearly all actives have a fitted effect of over 60% in size
# Target sequence (P51450 whole entry, looked up, the tested form may be a part): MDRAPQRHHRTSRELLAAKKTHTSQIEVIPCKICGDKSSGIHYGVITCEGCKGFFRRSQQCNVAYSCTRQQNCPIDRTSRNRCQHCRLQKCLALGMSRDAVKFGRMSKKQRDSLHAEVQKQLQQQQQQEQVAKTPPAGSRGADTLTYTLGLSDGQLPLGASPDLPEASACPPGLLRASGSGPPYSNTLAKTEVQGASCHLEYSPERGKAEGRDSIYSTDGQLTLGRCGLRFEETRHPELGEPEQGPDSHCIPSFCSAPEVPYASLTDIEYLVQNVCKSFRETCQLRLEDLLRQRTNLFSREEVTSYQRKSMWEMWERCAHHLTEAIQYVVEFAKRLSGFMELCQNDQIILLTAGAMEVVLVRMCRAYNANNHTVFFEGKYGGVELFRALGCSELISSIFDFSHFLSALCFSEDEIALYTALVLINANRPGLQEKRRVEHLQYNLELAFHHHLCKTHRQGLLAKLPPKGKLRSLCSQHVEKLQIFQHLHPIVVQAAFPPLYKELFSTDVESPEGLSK
#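 Drosophila Schneider cells stably carrying a metallothionein-driven Gal4 DBD–ROR gamma fusion and a UAS-Photinus luciferase reporter were exposed to compound for 1 hr, then induced with copper sulfate (700 uM final) for 20 hr at ambient temperature before luminescence reading.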
# Tau fluor cs = counter-screen for tau fibril formation inhibitors; tau K18 P301L Alexa594 fluorescence, heparin fibrillization; Potency, µM (doses to about 57.7 µM), for inactives: at the top dose activity change, negative = decrease; 280,000 compounds, 0.93% hits; AID 1463; further: nearly all actives have a fitted effect of over 55% in size
#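 Human tau K18 P301L (15 uM unlabeled, 0.24 uM Alexa 594-labeled) in 100 mM sodium acetate pH 7 with 20 uM heparin, 6 hr at 37 C. ThT 30 uM added, 1 hr ambient; Alexa 594 FP and total fluorescence read at 555/632 nm.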
# Gal4-VP16 FLuc = counter-screen for ROR gamma inhibitors: Gal4-VP16 reporter. Drosophila S2 Gal4-VP16 UAS-luciferase, luminescence, 20 h. Potency, µM (doses to about 53.6 µM), inactives show top-dose activity, negative = inhibition, usual class: inhibitors. 310,000 compounds, 3.5% hits;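 further: Gal4-VP16 expression switched on by copper sulfate through the metallothionein promoter; nearly all actives have a fitted effect of over 50% in size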
# Starred values were filed as active, the others as inactive; ? = inconclusive; · = no result given; [ ] = remark or other dose. The call rests on the fitted dose curve; in most records, active means well fitted curve in the direction sought with a large enough effect; inconclusive means small, poorly fitted or top-dose-only effect, or another doubt; inactive means no such curve, though single readings can be large; an effect the other way counts as inactive or inconclusive. On the % scale 0 is the no-effect control and ±100 the full control effect; potency means the concentration at half of the fitted maximal effect.
SMILES,Tau FP inhib,Tau ThT inhib,RORgamma inh,Tau fluor cs,Gal4-VP16 FLuc
Cc1c(C(C)NC(=O)c2cc(COc3cccc4cnccc34)on2)cnn1C (configuration not stated),·,·,-27%,·,13µM*
CC1CCCCN1S(=O)(=O)c1ccc(C(=O)Nc2ccccc2-c2nc3ccccc3[nH]2)cc1 (configuration not stated),14µM*,16%,-10%,?,4%
Cc1c(N2C(=O)/C(=C\c3ccc(N(C)C)cc3)N(C)C2=S)c(=O)n(-c2ccccc2)n1C,4%,14µM*,?,-10%,7%
COc1ccc(-c2nnc(SCC(=O)Oc3cccc(C)c3C)o2)cc1,2%,6%,·,8%,·
O=C(CN1C(=O)c2ccccc2C1=O)NCCc1c[nH]c2ccc(Cl)cc12,8%,-7%,39%,-15%,-11%
O=C1c2cc(Br)ccc2O[C@@H](c2ccc3c(c2)OCO3)[C@@H]1O,-3%,-13%,-5%,-3%,-11%
Cc1ccc(C2C(C#N)=C(N)Oc3n[nH]c(-c4cccs4)c32)s1 (configuration not stated),3%,?,10µM*,?,-22%
Cc1cccc(C(=O)Nc2cccc(OC(=O)c3cccc(C)c3)c2)c1,?,-11%,6%,?,-8%
CCO/C(=C/c1sc2ccc(OC)cc2[n+]1CCCS(=O)(=O)[O-])CC,-13%,-8%,-31%,-4%,0%
COc1cccc(NC(=S)N2CCC(NC(=O)c3ccco3)CC2)c1,·,·,-24%,·,0%
COc1ccc(CN2CSC(=S)N(Cc3ccc(OC)cc3)C2)cc1,?,-14%,6.3µM*,?,18µM*
COCCCNc1nc(=S)[nH]c2cc(OC)c(OC)cc12,1%,-17%,?,-14%,3%
COc1ccc(O)c(/C=N/NC(=O)c2c(C)nnn2-c2nonc2N)c1,5%,-6%,11µM*,-8%,?
CC/C=C\C/C=C\C/C=C\C/C=C\C/C=C\C/C=C\CCC(=O)NCCCC(=O)O,8%,-17%,-4%,-11%,-1%
Cc1ccc2nc(-c3ccc(NC(=O)C(C)N4C(=O)c5ccccc5C4=O)cc3)sc2c1 (configuration not stated),?,-12%,-37%[10 µM],?,-19%
COc1ccc(C)cc1NC(=O)Cn1c(=O)oc2cc(S(=O)(=O)N3CCCCCC3)ccc21,-12%,1%,·,-8%,·
COc1ccc(C2NC(=S)NC3=C2CCc2cc(OC)ccc23)cc1 (configuration not stated),-1%,?,0.56µM*,-28%,?
Cc1cccc(-n2c(O)c(C=Nc3ccccc3O)c3ccccc3c2=O)n1,15%,?,13%,?,-25%
Cc1ccc(N/N=C(\C#N)C(N)=S)cc1C,3%,?,2.8µM*,-23%,?
Cc1c(NC(=O)Cc2ccc(F)cc2)cccc1-c1nc2cccnc2s1,?,8%,·,20µM*[quencher],·
Cc1cc(C)cc(OCC(=O)N/N=C/c2ccc([N+](=O)[O-])o2)c1,14%,?,8.9µM*,-23%,?
CC(C)CC(=O)NC(=S)Nc1ccc(NC(=O)c2ccco2)cc1,2%,-14%,13µM*,-2%,-15%
Cc1ccc(S(=O)(=O)N2CCCC2C(=O)OCc2ccco2)cc1 (configuration not stated),?,28µM*,-10%,-14%,-25%
COC(=O)c1ccccc1NC(=O)CCC(=O)N1CC(C)Oc2ccc(C)cc21 (configuration not stated),·,·,13%,·,0%
COc1ccc(OC)c(NC(=O)Cn2cc(C(=O)c3cccs3)c3ccccc32)c1,?,-6%,·,?,·
Cc1ccc(NC(=S)NNC(=S)Nc2cccc(C(F)(F)F)c2)cc1,?,·,-1%,14µM*[quencher],-6%
C=CCc1cccc(/C=N/NC(=O)CNc2ccccc2OC)c1O,?,?,1.3µM*,16µM*[quencher],-2%
O=c1c2c(nc3c(-c4cccc5ccccc45)c[nH]n13)CCC2,-2%,?,3%,-2%,-8%
Cc1cc(C)c(-c2cc([C@H](C)O/N=C\[C@@H](C)[C@H](OCc3ccccc3)C(C)C)on2)c(C)c1,0%[11.6 µM],-1%[11.5 µM],6%[10 µM],-3%[11.6 µM],-4%[10 µM]

# From PubChem
